The assay has as its target Hepatocyte nuclear factor 4-alpha (Homo sapiens) (UniProt P41235). The assay can be described thus: change in HNF4A binding to DNA, retest, confirmation, biochemical, fluorescence polarization, FITC-DNA (AID 1224897). The note with it: 1 h, at 12.5 µM, hits give high values.

The values that follow come from PubChem BioAssay AID1224897 (Sanford-Burnham Center for Chemical Genomics, 2016).

This is one part of the list. Active and inactive are the calls of the source. How the calls were made is not given here.

Sequence of Hepatocyte nuclear factor 4-alpha (Homo sapiens) (P41235 whole entry, looked up): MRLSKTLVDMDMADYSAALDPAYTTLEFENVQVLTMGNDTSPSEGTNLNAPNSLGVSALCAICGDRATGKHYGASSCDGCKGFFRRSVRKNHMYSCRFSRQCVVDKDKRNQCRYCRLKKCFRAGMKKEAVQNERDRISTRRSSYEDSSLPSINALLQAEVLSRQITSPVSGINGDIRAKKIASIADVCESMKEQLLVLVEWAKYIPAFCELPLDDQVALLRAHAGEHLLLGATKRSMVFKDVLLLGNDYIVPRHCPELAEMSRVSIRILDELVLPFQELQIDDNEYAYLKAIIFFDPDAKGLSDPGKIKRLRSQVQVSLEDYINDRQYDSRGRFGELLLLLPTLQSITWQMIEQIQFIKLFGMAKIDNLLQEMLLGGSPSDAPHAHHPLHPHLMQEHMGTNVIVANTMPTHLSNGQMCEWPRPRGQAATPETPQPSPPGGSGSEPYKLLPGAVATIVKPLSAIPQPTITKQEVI

For the compound `COc1ccccc1N=Nc1c(O)[nH]c(=S)[nH]c1=O`, the activity change was 112% (active).
